In PubChem BioAssay AID652105 (National Center for Advancing Translational Sciences (NCATS), 2013) one finds max response data, which are given here for 32 compounds.

Hit rate of the full screen: of about 330,000 compounds, about 4,100 (1.2%) were called active. Another 2% or so got no clear call; they are omitted. The full list was thinned out, with actives kept by preference. A number with no mark means an inactive call. The calls were made as follows: active = max response of -50% or lower; inconclusive = between -30% and -50%; inactive = -30% or higher.
% is scaled to controls: 0 for no effect and ±100 for the full control effect.

Phosphatidylinositol 5-phosphate 4-kinase type-2 alpha (Homo sapiens), sequence (P48426 whole entry, looked up): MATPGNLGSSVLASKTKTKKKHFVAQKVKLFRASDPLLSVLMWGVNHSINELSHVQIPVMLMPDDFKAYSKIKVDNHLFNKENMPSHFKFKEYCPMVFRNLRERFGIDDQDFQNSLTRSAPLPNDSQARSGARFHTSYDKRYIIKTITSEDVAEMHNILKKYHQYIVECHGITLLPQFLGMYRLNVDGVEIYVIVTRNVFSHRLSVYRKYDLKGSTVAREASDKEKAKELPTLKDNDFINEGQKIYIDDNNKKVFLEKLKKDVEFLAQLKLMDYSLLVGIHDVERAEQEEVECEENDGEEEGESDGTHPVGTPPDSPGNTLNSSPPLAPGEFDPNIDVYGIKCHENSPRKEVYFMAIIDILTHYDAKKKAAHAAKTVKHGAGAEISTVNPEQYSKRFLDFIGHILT

This assay has as its target Phosphatidylinositol 5-phosphate 4-kinase type-2 alpha (Homo sapiens) (UniProt P48426). As to the kind of experiment: qHTS for Inhibitors of phosphatidylinositol 5-phosphate 4-kinase (PI5P4K). Also: value at the top dose of about 77 µM. Particulars: PI5P4Kalpha enzyme, ADP-Glo luminescence, 60 min; active compounds read low. The method, boiled down:
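Single end-point luminescence (ADP-Glo) quantified ADP from PI5P4Kalpha turnover; ATP 5 microM final, 1 h at RT, 0.1% CHAPS and 0.28 mM EGTA in HEPES pH 7.4.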
For orientation: Quantitative high-throughput screening tests each substance at several concentrations.
On to `CC1(C)Cc2c(C#N)c(SCc3nc4ccccc4[nH]3)nc(N3CCOCC3)c2CO1`, for which the max response is 2.17%.

`CC(C)C1C(=O)N(Cc2cn(CCC3OCCO3)nn2)CCS(=O)(=O)N1Cc1ccc(-c2ccccc2C(F)(F)F)cc1` (configuration not stated): the max response was 22.5%. To `CCN1C(=O)[C@@H]2[C@@H]3CN(S(=O)(=O)c4ccccc4C)[C@@H](c4ccc(Cl)cc4)[C@@H]3C(=O)C[C@@H]2C1=O` belongs -5.23%; to `CCc1c(N=O)c(-c2ccccc2)n(O)[n+]1[O-]`, -5.54%; to `O=C(c1cc2c(s1)CCC2)N1CCN(c2ccccc2)CC1`, -53% (active). For `CC1=C(C(=O)OCc2ccccc2)C(c2ccc(C(F)(F)F)cc2)NC(=O)N1CCCCCC(=O)O` (configuration not stated), the max response is -6.37%.

Take `CCOC(=O)/C(N=Nc1cc(C(=O)O)cc(C(=O)O)c1)=C(\O)CCl`: the max response is -52.4% (active). Consider `O=C1NC[C@@H](CCCCN2CCN(CCc3ccc(O)cc3)C(=O)C2=O)N(CC2CCCCC2)C1=O`, for which the max response was -1.17%. Consider `COc1c(C)cc(C(O)c2ncc(-c3cccc(C(F)(F)F)c3)[nH]2)cc1C` (configuration not stated), for which the max response is -7.49%.

Take `C[C@H]1Cn2cnc(C(=O)N[C@H](C)c3ccccc3)c2C(=O)N1`: the max response was -2.59%. As to `CCCCCCN1CCN(C2CN(Cc3cn(Cc4ccc(F)cc4)nn3)S(=O)(=O)C2)CC1` (configuration not stated), the max response was 0.312%. Under `N#Cc1c(-c2cccs2)nc(SCC(=O)c2ccc(Br)cc2)[nH]c1=O` stands -61.8% (active); under `O=C(CSc1nc2c(cnn2-c2ccc(F)cc2)c(=O)[nH]1)N1CCCCCC1`, -3.16%; under `CCOC(=O)N1C(=O)C[C@](Sc2ccc(C)cc2)(C(=O)OC)[C@H]1c1ccccc1`, 5.07%. With `CC(=O)Nc1cccc(-c2ccnc3c2CC(C)(C(=O)NCc2ccccc2)O3)c1` (configuration not stated), the max response is 0.0166%. As to `Cc1cc(C)n2c(NCc3ccccc3)c(CC(C)C)nc2n1`, the max response is -0.19%. Turning to `O=C1/C(=C/c2ccc(F)cc2)SC(=S)N1CCCC(=O)N1CCCCC1CCO` (configuration not stated), the max response is 0.801%.

For `O=C(Cc1c(F)cccc1Cl)Nc1ccc(-n2cnnn2)cc1`, the max response is 4.15%. To `Cc1cc(=O)n2[nH]c(-c3sccc3-n3c(C)ccc3C)cc2n1` belongs -57.4% (active); to `c1ccc(-c2cc(-c3ccccc3)[nH]n2)cc1`, -6.2%; to `CCC(=O)NC(=Nc1nc2ccccc2s1)NC(=O)CC`, 10.4%. In the case of `CN1C(=O)/C(=C/c2ccco2)SC1=Nc1cccc(C(=O)O)c1`, the max response is -16.9%. For the compound `CC1(Oc2ccccc2-c2ccno2)CCN(Cc2ccc(-c3ccccc3)o2)C1` (configuration not stated), the max response was -1.74%. Under `Cc1cc(NC(=O)CSc2nnc(-c3ccco3)n2N)no1` stands -9.01%; under `N#Cc1cccc(NC(=O)c2cc(C3CCCCN3C(=O)CCc3ccccc3)on2)c1` (configuration not stated), -3.06%. Turning to `CCC(C(=O)NCc1ccccc1)n1c(Cc2cc(F)cc(F)c2)nc2ccccc21` (configuration not stated), the max response was 0.77%. For `O=C(OCc1ccccc1)N1CCC2CC1c1ccc(-c3ccc4c(c3)OCO4)cc12` (configuration not stated), the max response was 14.4%. Regarding `CC(C)c1ccc(Nc2nnc(SCC(=O)c3nnc(-c4ccccc4)o3)s2)cc1`, the max response was -79.1% (active). In the case of `COC(=O)[C@@]12C[C@@H](CC(=O)NCc3cccc(C(F)(F)F)c3)C(=O)N(Cc3ccco3)C1=CCC(C)(C)C2`, the max response was -1.12%. Turning to `Cn1c(SCC(=O)Nc2ccc(Cl)cc2)nc(O)cc1=O`, the max response is -57.1% (active). Under `COc1cccc(CN(C)C(=O)CC[C@H]2O[C@@H](n3cnc4c(NC(=O)c5ccccc5)ncnc43)[C@H](O)[C@@H]2O)c1` stands -6.93%; under `CCc1nc2c(OCCOc3ccccc3)cccn2c1N(C)C(=O)c1cccs1`, -2.92%.
